High-throughput results deposited in PubChem by National Center for Advancing Translational Sciences (NCATS).
HCV inhibitor – inhibitors of hepatitis C virus infection | 340,000 compounds, 3.4% hits | Huh7.5.1 HCVcc-Cre infection, luciferase reporter, 44 h | Potency, µM (doses to about 41.8 µM), for the others: at the top dose activity change, negative = inhibition, most hits filed as inhibitors; active = well fitted inhibition curve with a large enough effect; inconclusive = small, poorly fitted or top-dose-only effect, or another doubt; inactive = no such curve, though single readings can be large or run the other way; note: potency is the fitted concentration of half-maximal effect
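Cells (1,000/well) were plated 4 h before compound, then infected with HCVcc-Cre virus (~0.5 moi). After 44 h further culture, infection was read as luciferase luminescence following a 15 min substrate incubation at room temperature.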
LASV entry inh – blocks Lassa virus binding to or entry into cells; Lassa virus pseudotype entry inhibition, cell reporter; Potency, µM (titrated, usually from 37.9 µM), for the others: at the top dose activity change, negative = inhibition, usual class: inhibitors; 300,000 compounds, 1.2% hits; calls by dose curve; tested in HEK293 cells; note: potency is the fitted concentration of half-maximal effect; nearly all actives have a fitted effect of over 50% in size
MARV entry inh – Marburg virus entry inhibition; Potency, µM (doses to about 37.8 µM), inactives show top-dose activity change, negative = inhibition, hits mostly inhibitors; 300,000 compounds, 1.8% hits; Marburg virus pseudotyped entry inhibition, cell reporter; AID 540276; calls by dose curve; tested in HEK293 cells; note: potency is the fitted concentration of half-maximal effect
FMDV inh – blocks foot and mouth disease virus | FMDV antiviral cell-based qHTS | Potency, µM (top dose mostly 57.9 µM), for the others: at the highest dose activity change, negative = inhibition, usual class: inhibitors | 410,000 compounds, 1.2% hits; calls by dose curve; tested in HEK293T cells; note: read-out not given here; potency is the fitted concentration of half-maximal effect; nearly all actives have a fitted effect of over 45% in size
HCMV inh – blocks human cytomegalovirus replication; HFF cells, HCMV-luciferase reporter, 72 h; hits give low values; activity change, negative = inhibition, % at 57.5 µM; 410,000 compounds, 4.5% hits; AID 1259415; in the data active = activity change below about -60%; inconclusive = no clear call, values can overlap the other calls; inactive = above about -39%
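Two-dose cell screen: HFF monolayers treated with compounds and infected with luciferase-expressing HCMV at 1 PFU/cell, 72 h at 37C, then lysed for luciferase measurement.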
Starred values were filed as active, the others as inactive; [ ] = another dose, or the depositor's remark. Compounds with a hit are over-represented: about 7.9% of the library has one in this group of screens. % is set by controls: 0 for no effect and ±100 for the full control effect.

What do the screens show for `COc1ccc(C(C(=O)NC(C)(C)C)N(CCc2ccccc2)C(=O)CCC(=O)Nc2cc(C)on2)cc1` (stereo not given)?
HCV inhibitor: -16%; LASV entry inh: -4%; MARV entry inh: 8.9µM*; FMDV inh: 35%; HCMV inh: 1

Results for O=C(CCN1CCCC1)Nc1ccc(Br)cc1 ?
HCV inhibitor: inconclusive; LASV entry inh: 22%; MARV entry inh: -28%; FMDV inh: -6%; HCMV inh: -6

How did COc1cccc(NC(=O)CSc2nn3c(=O)c(C)nnc3s2)c1 do in these assays?
HCV inhibitor: -5%; LASV entry inh: 24%[46.1 µM]; MARV entry inh: -4%[46.1 µM]; FMDV inh: 7%; HCMV inh: -21

How did COCC(=O)N1CC(=O)N2[C@@H](CO)[C@@H](c3ccc(Br)cc3)[C@@H]2C1 do in these assays?
HCMV inh: -20

What do the screens show for `CC(=O)c1c(C)[nH]c(C(=O)Nc2ccc(Cl)c(S(=O)(=O)N3CCOCC3)c2)c1C`?
HCV inhibitor: inconclusive; LASV entry inh: inconclusive; MARV entry inh: inconclusive; FMDV inh: 22µM*; HCMV inh: 94

Results for O=S(=O)(Nc1cccc2ncccc12)c1cccs1 ?
HCV inhibitor: inconclusive; LASV entry inh: inconclusive; MARV entry inh: inconclusive; FMDV inh: 20µM*

Results for c1ccc2c(Nc3ccc4c(c3)OCCO4)c3c(nc2c1)CCC3 ?
HCV inhibitor: inconclusive; FMDV inh: inconclusive; HCMV inh: -79*

What do the screens show for `Nc1ccc2cc3[nH]c4cc(N)ccc4c3nc2c1`?
HCV inhibitor: 1.6µM*; LASV entry inh: inconclusive; MARV entry inh: inconclusive; FMDV inh: -19%; HCMV inh: -98*

Results for CC1(C)O[C@H]2[C@@H](O1)[C@@H](C(=O)Nc1ccc(F)c(F)c1)O[C@@H]1OC(C)(C)O[C@@H]12 ?
LASV entry inh: inconclusive; MARV entry inh: 2%[46.1 µM]; FMDV inh: -4%; HCMV inh: 11

How did COc1ccccc1-c1sc2cc3c(cc2c1-c1ccc(OCCN2CCCCC2)cc1)OCO3 do in these assays?
HCV inhibitor: inconclusive; FMDV inh: inconclusive; HCMV inh: -33

How did CCOc1ccc(OC(=O)c2cn(-c3ccc(C)cc3)c(=O)c3ccccc23)cc1 do in these assays?
LASV entry inh: inconclusive; FMDV inh: -27%; HCMV inh: 7

What do the screens show for `CCOC(=O)c1ccc(N=C2SC(C(=O)NC)CC(=O)N2Cc2ccc(F)cc2)cc1` (stereo not given)?
HCV inhibitor: 24%; LASV entry inh: inconclusive; MARV entry inh: 5%; FMDV inh: -9%; HCMV inh: -36

How did CC(C)=CCN1C(=O)C2(CC(C)=C[C@@H](C)O2)c2c(Br)cccc21 (stereo not given in full) do in these assays?
MARV entry inh: 11%[14.2 µM]

Results for N#CC(c1ccc(O)cc1)N1CCN(C(C#N)c2ccc(O)cc2)CC1 (stereo not given) ?
HCV inhibitor: 8%; LASV entry inh: 5%; MARV entry inh: -9%; FMDV inh: 3%; HCMV inh: -10

How did O=C(Nc1ccc(F)cc1)N(Cc1cccs1)Cc1cc2cc3c(cc2[nH]c1=O)OCO3 do in these assays?
HCV inhibitor: inconclusive; LASV entry inh: inconclusive; MARV entry inh: inconclusive; FMDV inh: 18µM*; HCMV inh: -61*

What do the screens show for `Cc1nc(N)[nH]c(=O)c1CCCNS(=O)(=O)c1ccc([N+](=O)[O-])cc1`?
HCV inhibitor: -8%; LASV entry inh: -5%; MARV entry inh: -28%; FMDV inh: 48%; HCMV inh: 8

How did COc1cccc(/C=N/Nc2ncnc3scc(-c4ccccc4)c23)c1O do in these assays?
HCV inhibitor: inconclusive; LASV entry inh: 5.2µM*; MARV entry inh: 1.4µM*; FMDV inh: -2%; HCMV inh: -100*

Results for Oc1c(C(c2cccc(Br)c2)N2CCCC2)sc2nc(-c3ccco3)nn12 (stereo not given) ?
LASV entry inh: 10%[46.1 µM]; FMDV inh: 4%; HCMV inh: -3

How did CN(C)CCn1c(SCc2ccccc2C#N)nc2c(sc3ccccc32)c1=O do in these assays?
HCV inhibitor: -8%; FMDV inh: -11%; HCMV inh: -67*

How did Oc1ccc(N2CCN(c3nc(-c4cccs4)nc4ccccc34)CC2)cc1 do in these assays?
HCV inhibitor: inconclusive; LASV entry inh: 11%[46.1 µM]; MARV entry inh: inconclusive; FMDV inh: -14%; HCMV inh: inconclusive

What do the screens show for `Nc1ccccc1-c1ccc([N+](=O)[O-])cc1`?
HCV inhibitor: -23%; LASV entry inh: inconclusive; MARV entry inh: 5.6µM*; FMDV inh: -5%; HCMV inh: -25

Results for O=S(=O)(c1ccc(F)cc1)N1CCN(CC(O)COc2ccccc2F)CC1 (stereo not given) ?
HCV inhibitor: 3%; LASV entry inh: 1%; MARV entry inh: -1%; FMDV inh: -23%; HCMV inh: inconclusive

What do the screens show for `COc1ccccc1-c1cc(C(=O)Nc2c(C)nn(Cc3ccc(Cl)cc3)c2C)no1`?
LASV entry inh: inconclusive; MARV entry inh: 10µM*; FMDV inh: 28µM*; HCMV inh: -74*

How did COc1cccc(CN2CCCC(C(=O)c3ccc4c(c3)OCO4)C2)c1OC (stereo not given) do in these assays?
HCV inhibitor: -21%; LASV entry inh: -14%[46.1 µM]; MARV entry inh: 11µM*; FMDV inh: -13%; HCMV inh: -36

What do the screens show for `Cc1ccc(Cl)cc1NC(=O)c1ccc(CSc2nnnn2C)cc1`?
HCV inhibitor: inconclusive; LASV entry inh: 1%; MARV entry inh: -1%; FMDV inh: -3%; HCMV inh: -61*

How did CCCOCc1cc(CN2CCN(c3ccccc3OC)CC2)c(O)c2ncccc12 do in these assays?
LASV entry inh: inconclusive; MARV entry inh: inconclusive; FMDV inh: -26%; HCMV inh: -100*

Results for CCc1c(-c2ccccc2)ncn1Cc1cccc(-c2ccccc2)c1 ?
FMDV inh: inconclusive; HCMV inh: -68*

How did CC(=NNC(=S)N1CCN(c2ccccn2)CC1)c1nccs1 do in these assays?
HCV inhibitor: 1.3µM*; LASV entry inh: inconclusive; MARV entry inh: inconclusive; FMDV inh: -9%

What do the screens show for `Cc1oc(-c2ccc(C(=O)NCc3ccc(Cl)cc3)cc2)nc1CS(=O)(=O)c1ccccc1`?
LASV entry inh: -17%[46.1 µM]; FMDV inh: -26%; HCMV inh: -69*

Results for C[C@H](NC(=O)N1CCn2c1nc1ccccc12)C(=O)NC1CC1 ?
HCV inhibitor: 19%; FMDV inh: -12%; HCMV inh: 0

How did COc1ccccc1N(C)S(=O)(=O)c1ccc(C(=O)NCC(c2ccco2)N2CCCCC2)cc1 (stereo not given) do in these assays?
HCV inhibitor: 22µM*; FMDV inh: -16%; HCMV inh: -18

How did C=CCn1c(=O)c2c(nc(Br)n2Cc2ccccc2Cl)n(C)c1=O do in these assays?
HCV inhibitor: -5%; LASV entry inh: inconclusive; MARV entry inh: -21%; FMDV inh: inconclusive; HCMV inh: -73*
